Screens deposited in PubChem by The Scripps Research Institute Molecular Screening Center.
hcDAF-12 act – activators of H. contortus DAF-12 nuclear receptor. 370,000 tested, 1.4% active. HEK293 hcDAF-12 lit1-tk-luc reporter, luminescence; 0% DMSO, 100% Δ7-dafachronic acid. activation, % at 6.8 µM;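 active = activation above the mean of all tested compounds plus 3 SD, cut at about 5.5% in these data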;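 note: 100% = response to 3 µM Δ7-dafachronic acid high control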
DAX1 inh-1 – NR0B1 (DAX1) inhibition; P51843; HEK293 Gal4-DAX1 luciferase reporter, luminescence; inhibition, % at 6.75 µM; 340,000 tested, 0.99% active; AID 504766;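 active = inhibition above the mean over all tested compounds plus 3 SD, cut at about 4.2% in these data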;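 note: 0% = DAX1-transfected cells with DMSO and 100% = empty-vector control cells with DMSO; inhibition shows as a rise in luminescence from relieved DAX1 repression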
ssDAF-12 act – S. stercoralis DAF-12 activation, primary screen; 370,000 tested, 1% active; activation, % at 6.8 µM; AID 652126; HEK293 ssDAF-12/GRIP1 lit1-tk-luc reporter, luminescence; % of 3 µM dafachronic acid response;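 active = activation above the mean over all tested compounds plus 3 SD, cut at about 0.9% in these data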;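 note: 0% = DMSO-only wells and 100% = 3 µM delta7-dafachronic acid wells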
hgDAF-12 ag – agonists of H. glycines DAF-12 nuclear receptor; activation, % at 6.8 µM; 370,000 tested, 1.8% active; HEK293 GAL4-hgDAF12 UAS-luciferase reporter, agonist luminescence; normalized to butyrate control; AID 687014;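 active = activation above a cutoff set at the mean of all screened compounds plus 3 SD, cut at about 10% in these data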;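 note: 0% = DMSO wells and 100% = sodium butyrate wells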
DAX1 inh-2 – blocks DAX1 repression of SF-1 activated StAR promoter; HEK293T StAR-luciferase reporter, SF-1/DAX-1 repression relief; 370,000 tested, 1.1% active; inhibition, % at 6.8 µM; AID 652010;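 active = inhibition above the mean over all tested compounds plus 3 SD, cut at about 3.6% in these data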;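 note: 0% = DAX-1 cells with DMSO and 100% = cells lacking DAX-1 with DMSO; higher inhibition means more luminescence from relief of DAX-1 repression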
LXRb hcDAF ctr – LXR-beta agonism as hcDAF-12 counter-screen | AID 743027 | shares compounds with hcDAF-12 act | 3,400 tested, under 10 active | activation, % at 6.8 µM | HEK293 Gal4-LXR tk-luc reporter, luminescence, 24 h; normalized: DMSO 0%, positive control 100%;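 active = mean percent activation of the reporter above a cutoff set as the average over tested compounds plus their standard deviation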
Target sequence (P55055 whole entry, looked up, the tested form may be a part): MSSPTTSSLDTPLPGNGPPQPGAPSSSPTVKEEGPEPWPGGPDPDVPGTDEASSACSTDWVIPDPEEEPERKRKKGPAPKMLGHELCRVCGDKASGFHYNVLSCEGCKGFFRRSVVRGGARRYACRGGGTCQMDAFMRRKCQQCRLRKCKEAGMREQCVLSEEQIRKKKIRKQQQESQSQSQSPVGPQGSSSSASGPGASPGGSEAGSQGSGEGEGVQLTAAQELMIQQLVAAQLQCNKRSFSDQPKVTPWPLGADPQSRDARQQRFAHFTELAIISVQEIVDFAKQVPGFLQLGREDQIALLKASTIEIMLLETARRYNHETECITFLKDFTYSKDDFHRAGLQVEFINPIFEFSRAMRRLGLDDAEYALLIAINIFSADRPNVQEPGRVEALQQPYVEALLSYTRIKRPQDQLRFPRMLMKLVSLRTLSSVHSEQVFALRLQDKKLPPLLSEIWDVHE
hcDAF12 conf – confirmation of H. contortus DAF-12 agonists; shares compounds with hcDAF-12 act; activation, % at 6.8 µM; 3,400 tested, 61% active; HEK293 hcDAF-12 lit1-tk-luc reporter, luminescence; % of Δ7-dafachronic acid response;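 active = mean activation across triplicate tests above the threshold derived from the earlier primary screen, cut at about 5.5% in these data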;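 note: 0% = DMSO only wells and 100% = 3 µM Δ7-dafachronic acid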
* = called active by the depositor; nt = not tested or not shown. Shown are actives, neighbours in structure and some others; about 4.1% of the full set was active somewhere.

SMILES | hcDAF-12 act | DAX1 inh-1 | ssDAF-12 act | hgDAF-12 ag | DAX1 inh-2 | LXRb hcDAF ctr | hcDAF12 conf
CCOc1ccc(-c2ccc(SCc3ccccn3)nn2)cc1 | 4 | 0 | -2 | 10 | 1 | nt | nt
O=C(Nc1nc2c(ccc3ccccc32)s1)c1ccco1 | 6.7* | 1 | 1 | 3 | 2 | 1 | 4
N/C(=N\OC(=O)c1cccc(Cl)c1)c1ccccn1 | 13* | -5 | 1 | 10 | 3.9* | 1 | 8.2*
Cc1cccc(-c2cc3c(nn2)-c2ccccc2C3=O)c1 | 6.6* | -1 | 1.7* | 5 | 1 | 1 | 8.6*
CCOC(=O)CC[C@H]1CC[C@]2(CCCN(S(=O)(=O)c3ccccc3)C2)O1 | -2 | nt | -1 | -3 | 0 | nt | nt
CN(C)c1ccc(-c2cc3ccccc3c(=O)o2)cc1 | 9.5* | 2 | 1.7* | 20* | 3 | 2 | 16*
CCNc1nc(NCC)n2c(SCC(=O)Nc3ccc(OC(F)F)cc3)nnc2n1 | -1 | 0 | -1 | 1 | 0 | nt | nt
COC(=O)CCc1ccc(O)cc1 | -1 | 2 | -1 | 1 | 1 | nt | nt
O=C1OCC(CO)(CO)N=C1NNc1ccccc1Cl | 9.0* | 0 | 1 | 1 | 1 | 0 | 2
CN(C)S(=O)(=O)c1ccc(NC(=O)c2cc3ccccc3o2)cc1 | 0 | 0 | -2 | 3 | -1 | nt | nt
COCCNC(=O)Cn1nc(-c2ccccc2)c2ccccc2c1=O | -3 | 0 | -1 | 1 | 0 | nt | nt
O=C(CN1C(=O)S/C(=C\C=C\c2ccccc2)C1=O)Nc1ccccc1C(=O)O | 0 | -1 | -1 | -1 | 0 | nt | nt
O=[N+]([O-])c1ccc(Cl)c(S(=O)(=O)Nc2ccc(-c3ccc(N4CCOCC4)nn3)cc2)c1 | -1 | 1 | -1 | 2 | 0 | nt | nt
CC(=O)OC[C@@H]1CN(Cc2ccccc2)C[C@H](n2cnc3c(N(C)C(C)C)ncnc32)O1 | -2 | nt | -1 | -1 | -1 | nt | nt
CC(=O)N1CCN(C2=NC(=O)C(=C3CCCCC3)S2)CC1 | -1 | 0 | -1 | 3 | 0 | nt | nt
CC(C)C(=O)N1CCCCCCN1C(=O)C(C)C | 7.8* | 4.4* | 0 | -1 | -1 | 0 | -1
Cc1cc(OCc2ccc(C(=O)NN=C3CCCC3)cc2)ccc1Cl | 9.9* | 0 | 0 | 8 | 0 | 0 | 9.4*
COc1ccccc1CCn1cnc(-c2ccccc2)c1CC(C)C | -2 | nt | -2 | -4 | -4 | nt | nt
O=C(C1CCC(Cn2c(=S)[nH]c3ccccc3c2=O)CC1)N1CCN(c2ccccc2)CC1 (configuration not stated) | -4 | -1 | -2 | -5 | -2 | nt | nt
O=C(/C=C/c1ccccc1O)c1ccc(Cl)cc1 | 6.8* | -1 | 1 | 9 | 1 | 0 | 4
CC1CCCCN1C(=O)CSCC(=O)Nc1nc(-c2cccs2)cs1 (configuration not stated) | 6.6* | 1 | 0 | 7 | 1 | 0 | 2
C[C@@H]1O[C@H](C2CCCCC2)Cc2[nH][nH]c(=O)c21 | 1 | nt | 0 | 1 | 1 | nt | nt
CCNC(=O)C1(C)CCN(Cc2ccc(OC(F)(F)F)cc2)C1 (configuration not stated) | 1 | nt | -1 | 0 | 1 | nt | nt
C[C@H](c1ccccc1)N1C[C@@H](COCc2ccccc2)Oc2cccc(Oc3ccc(C(C)(C)C)cc3)c2S1(=O)=O | 4 | nt | -1 | -3 | 1 | nt | nt
CSc1ccc(-c2nnn(Cc3ccc(Br)cc3)n2)cc1 | 1 | 2 | 0 | 2 | -1 | nt | nt
SMILES | hcDAF-12 act | DAX1 inh-1 | ssDAF-12 act | hgDAF-12 ag | DAX1 inh-2 | LXRb hcDAF ctr | hcDAF12 conf
Cc1ccc(NC(=S)NCc2cccnc2)cc1 | 1 | -1 | -1 | 0 | 0 | nt | nt
Cc1[nH]n(C(N)=S)c(=O)c1N=Nc1ccc2ccccc2c1 | 15* | 1 | 1.3* | 13* | 3 | 1 | 9.0*
Cn1nnnc1SCc1nc2ccccc2s1 | 8.7* | 2 | 2.1* | 5 | 1 | 0 | 8.5*
Cc1nc2c(-c3ccccc3)c(C)nn2c(N)c1-c1ccccc1 | 4 | 1 | 0 | 8 | 3 | nt | nt
O=C(Nc1ncccn1)c1cccc(F)c1 | 7.0* | -1 | 0 | 8 | 0 | 0 | 1
COc1ccc(OCc2cc(C(=O)N3CCCCCCC3)no2)c(Cl)c1 | 1 | 2 | 0 | 6 | 2 | nt | nt
Cc1ccc(NC(=O)Nc2cccc(C)n2)cc1 | 14* | 2 | 1.4* | 9 | 1 | 1 | 12*
Cc1cc(Nc2ccc(F)c(Cl)c2)n2nc(C)nc2n1 | -1 | 0 | -1 | -3 | -1 | nt | nt
CCOC(=O)C1=C(C)C(c2ccc(OC)cc2OC)NC(=O)N1 (configuration not stated) | 0 | 0 | -1 | -1 | 0 | nt | nt
Cc1cc(C(=O)CN2C(=O)C(=O)N(C3CCCC3)C2=O)c(C)n1-c1ccc(F)cc1 | -1 | 0 | -2 | -1 | 0 | nt | nt
COc1ccccc1NC(=O)CSCc1nc2ccccc2[nH]1 | 7.0* | -1 | -1 | 2 | 0 | 0 | 4
CCOC(=O)c1cn[nH]c1NC(=S)Nc1ccc(OC)cc1 | 8.0* | -2 | 0 | 9 | 2 | 1 | 9.3*
Cc1ccc(-c2nc3n(n2)Cc2ccccc2-3)cc1 | 16* | -3 | 2.4* | 8 | 3 | 2 | 20*
CC(C)(C)OC(=O)N(CCc1ccccc1)Cc1ccc(OCc2cccc(NC(=O)C3CC3)c2)cc1 | 0 | -1 | -1 | 1 | 0 | nt | nt
Cc1nn(-c2ccc(Br)cc2)c(=O)c2ccccc12 | 11* | 2 | 1.7* | 11* | 1 | 1 | 11*
CCCCNC(=O)C1c2ccccc2OCC(=O)N1CCc1ccccc1 (configuration not stated) | -2 | nt | 0 | 0 | 0 | nt | nt
O=c1c2ccccc2sn1-c1ccc(S(=O)(=O)N2CCCC2)cc1 | -1 | 1 | -1 | -3 | 0 | nt | nt
Nc1[nH]c2cc(Cl)ccc2c1C(=O)NCCc1ccc(Cl)cc1 | 6.6* | nt | 0 | 1 | 1 | 0 | 7.2*
O=C1C(=C(O)c2ccccc2)C(=O)c2ccccc21 | 7.0* | -1 | 2.1* | 3 | 0 | 0 | 1
Cc1ccc(NC(=O)C(C)OC(=O)c2n[nH]c3ccccc23)cc1 (configuration not stated) | 0 | 1 | -1 | 8 | 1 | nt | nt
Cc1ccc2nc(-c3ccc(N)cc3)sc2c1 | 11* | nt | 1.6* | 9 | 4.2* | 2 | 13*
